Bioassay records from PubChem BioAssay.
Marburg entry = qHTS for Inhibitors of binding or entry into cells for Marburg Virus; Potency, µM (series often up to 49.2 µM), for inactives: top-dose activity change, negative = inhibition, actives largely listed as inhibitors; AID 720532, 2013; 18,000 compounds, 6.5% hits; Marburg virus pseudotype entry/binding inhibition, cell-based
LASV entry inh = qHTS for Inhibitors of binding or entry into cells for Lassa Virus; Lassa virus pseudotyped entry inhibition, cell-based qHTS; Potency, µM (highest dose often 49.2 µM), inactives show at the highest dose activity change, negative = inhibition, hits mostly inhibitors; 18,000 compounds, 4.1% hits; AID 720533, 2013
* = called active by the depositor; u = inconclusive; x = not tested or not shown; ! = not active in a repeat; [ ] = remark or other dose. In the library only some 8.6% were active in any assay of this set; here they are far more common. Calls come from the whole dose curve; tested in HEK293 cells. % is set by controls: 0 for no effect and ±100 for the full control effect; potency is the fitted concentration of half-maximal effect.

SMILES	Marburg entry	LASV entry inh
CCC(=O)O[C@H]1[C@@H](N2CCCCC2)C[C@H]2[C@@H]3CC[C@H]4C[C@H](OC(C)=O)[C@@H](N5CCCCC5)C[C@]4(C)[C@H]3CC[C@@]21C	3.55µM*	u
CC(C)(C)c1ccc(O[C@@H]2[C@H](O)CO[C@H]2C=CC#Cc2ccccc2)cc1	-15.8%[8.59 µM]	7.3%[8.59 µM]
CO[C@@H]1CC[C@@]2(C)[C@@H](CC[C@@]3(C)[C@H]2CC=C2[C@H]4CC(C)(C)[C@H](O)[C@@H](OC(C)=O)[C@]4(CO)[C@H](O)C[C@]23C)[C@@]1(C)CO (tested in a mixture with another compound)	-24.4%[17.8 µM]	8.8%[17.8 µM]
COc1ccc2c(c1)N(C[C@H](C)CN(C)C)c1ccccc1S2	u	-26.3%[17.8 µM]
COc1cc(CCN2C(=O)NC(c3ccccc3)C(C(C)=O)=C2C)cc(OC)c1OC (centres undefined)	6.3%[8.59 µM]	8.6%[8.59 µM]
COc1cc(NS(C)(=O)=O)ccc1Nc1c2ccccc2nc2ccccc12	u	3.16µM*
C[C@H]1CN(C2CCCCC2)C(=O)[C@H]1CC(=O)Nc1ccccc1	18.9%	-25.2%
Cc1cc(N)c2ccccc2[n+]1CCCCCCCCCC[n+]1c(C)cc(N)c2ccccc21	u	28.2µM*
C1CCC(C(CC2CCCCN2)C2CCCCC2)CC1 (centres undefined)	3.98µM*	u
COC[C@H]1CCCN1[C@H]1C[S+](=O)([O-])N[C@H]1COCc1ccccc1	36.2%	16.3%
COc1ccc(-c2ccncc2)cc1C(N)=O	u	-14.1%
OCC1OC(n2cnc3c(=S)nc[nH]c32)C(O)C1O (centres undefined)	3.55µM*	u
CNc1ccnc(-c2ccccc2CN(C)C)n1	-5.5%	3.7%
C[C@H]1[C@@H](c2ccccc2)Oc2c(Cl)cccc2S(=O)(=O)N1Cc1ccc(F)cc1F	u	8.5%
COc1ccc(-c2cc(-c3cn[nH]c3-c3ccccn3)ccn2)cc1	38.9%	92.8%
COc1ccc2[nH]c(C(=O)c3ccccc3)cc2c1	3.16µM*	-8.9%
CCCC1CCCCN1 (centres undefined)	3.6%	-4.2%
Nc1nc(Cl)nc2c1ncn2[C@@H]1O[C@H](CO)[C@@H](O)[C@@H]1F	2.51µM*	u
CN1CCN(c2nc3cc(C(F)(F)F)ccc3n3cccc23)CC1	28.2µM*!	-22.0%
CC1=CC[C@@H](COc2ccccc2)O[C@@]2(C1)C(=O)N(Cc1ccccc1C(F)(F)F)c1cccc(Br)c12	-6.8%[8.59 µM]	17.7%[8.59 µM]
C[C@H]1N[S+](=O)([O-])c2ccc(Br)cc2O[C@@H]1c1ccccc1	8.1%	16.1%
CC(C)[C@@H](OCc1ccccc1)[C@H](C)C=NO[C@H](C)c1cn([C@@H]2COC[C@@H]2O)nn1	-6.3%[8.59 µM]	7.1%[8.59 µM]
C[C@@H]1CC[C@H]2C(=O)O[C@@H](Cc3ccccc3)CN2[C@@H]1c1ccc(Br)cc1	7.1%[8.59 µM]	12.1%[8.59 µM]
COc1ccc2cc1Oc1ccc(cc1)CC1c3cc(c(OC)cc3CCN1C)Oc1c(OC)c(OC)c(OC)c3c1C(C2)N(C)CC3 (centres undefined)	10µM*	u
C[C@@H]1OC(OC2CC[C@@]3(C)C(CC[C@@]4(C)C3CC=C3C5CC(C)(C)CC[C@]5(C(=O)OC5OCC(O)[C@@H](O)[C@@H]5OC5O[C@@H](C)[C@H](O[C@H]6OC(CO)C(O)C(O)C6O)C(O)C5O)C(O)C[C@@]34C)C2(C)C)C(O)C(O)[C@H]1OC1OCC(O)C(O)[C@H]1O (some centres undefined)	u	11.2µM*
SMILES	Marburg entry	LASV entry inh
C[C@@H]1COc2cc(Br)ccc2S(=O)(=O)N1	-23.8%	23.1%
COC(=O)C1=C(C(=O)OC)[C@@H]2N(CC=C(C)C)c3ccccc3[C@@]23CCC(=O)N(Cc2cccc(C(F)(F)F)c2)C3=N1	-27.9%[8.59 µM]	2.4%[8.59 µM]
O[C@H]1CN(CC2CCCCC2)[C@@H](c2ccc(Cl)cc2)C[C@H]1n1cc(-c2ccc(F)cc2)nn1	u	-6.9%
CC(=O)OC[C@H]1O[C@@H](ON=C(C)CCN2CCCCc3nc(C)c(C)cc32)[C@H](OC(C)=O)[C@@H](OC(C)=O)[C@H]1OC(C)=O	1.0%[8.59 µM]	-10.3%[8.59 µM]
COc1cc(C=NNc2ncnc3c2cnn3-c2ccccc2)ccc1O	14.1µM*	u
COC(=O)c1ccc(CN2C(=O)[C@]3(OCCC=C[C@@H]3C)c3c(Br)cccc32)cc1	-6.9%[8.59 µM]	1.0%[8.59 µM]
CCN(CC)CCOc1ccccc1OC	-4.7%	-3.8%
OC[C@@H](O)[C@H]1O[C@@H]2O[C@@H](C(Cl)(Cl)Cl)O[C@@H]2[C@H]1O	-7.9%	-5.3%
CC(Nc1oc(-c2ccccc2)nc1C(C)(C)C)c1ccccc1 (centres undefined)	-4.8%[8.59 µM]	x
C#CCCCON=C1C[C@@H](O)[C@H](O)[C@H]2[C@@H]3C(=O)N(c4cccc(Oc5ccccc5)c4)C(=O)[C@@H]3CC[C@@H]12	31.0%[8.59 µM]	8.4%[8.59 µM]
CC(=O)c1ccc2c(c1)N(CCCN1CCC(CCO)CC1)c1ccccc1S2	11.2µM*	-29.8%[17.8 µM]
CC(N)C(O)c1ccc(O)c(O)c1 (centres undefined)	11.2µM*!	-7.6%
Cc1cc2c(c(=O)n1-c1ccccc1)[C@H]1O[C@](c3ccsc3)(Cc3ccccc31)O2	u	-16.8%[8.59 µM]
